For 90 compounds, inhibition results are on record in PubChem BioAssay AID492953 (The Scripps Research Institute Molecular Screening Center, 2010).

As usually defined, the inhibition is the drop in the measured response relative to a control, in per cent.

Structures are written as SMILES. About 4,200 (1.2%) of roughly 340,000 compounds were called active. The full list was thinned out, with actives kept by preference. Values without a mark were called inactive.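 The calls were made as follows: active = inhibition above the mean of all tested compounds plus 3 SD (cut at about 24% in these data); inactive = the rest.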

Chain of Platelet-activating factor acetylhydrolase IB subunit alpha2 (Homo sapiens) (P68402 whole entry, looked up): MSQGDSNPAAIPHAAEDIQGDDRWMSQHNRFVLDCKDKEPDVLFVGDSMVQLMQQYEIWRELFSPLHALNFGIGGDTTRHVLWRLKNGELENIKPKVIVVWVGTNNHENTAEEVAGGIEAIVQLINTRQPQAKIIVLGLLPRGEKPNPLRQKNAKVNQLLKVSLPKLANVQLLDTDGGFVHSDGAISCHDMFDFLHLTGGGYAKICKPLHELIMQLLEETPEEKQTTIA

This experiment concerns the target Platelet-activating factor acetylhydrolase IB subunit alpha2 (Homo sapiens) (UniProt P68402). Kind of experiment: inhibition of PAF acetylhydrolase 1b subunit 2 – biochemical, fluorescence polarization, human, primary screen (AID 492953).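 Also: 0% = enzyme with DMSO and 100% = wells lacking PAFAH1B2.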 The following applies: recombinant PAFAH1B2, FP-rhodamine activity probe, at 3.39 µM, stronger effect = higher value. For orientation: In fluorescence polarisation assays a small probe gives low polarisation when free and higher when bound to something large.
On to `Cc1cc(Br)ccc1SCC(=O)OCC(=O)NCc1ccc2c(c1)OCO2`, for which the inhibition is 25.2% (active). `N#Cc1ccc(C(c2nnnn2CCc2ccccc2)N2CCCCCC2)cc1` (stereo not given): the inhibition was 25.7% (active).

On to `CC1CC(=S)Nc2ccccc2N1Cc1ccccc1` (stereo not given), for which the inhibition was 7.13%. `COc1ccc(Cl)cc1C=CC=Nc1ccc(S(N)(=O)=O)cc1`: the inhibition was -2.05%. For `CC(C=Cc1ccccc1)=NNS(=O)(=O)c1ccc([N+](=O)[O-])cc1`, the inhibition is 6.62%. In the case of `CC1CN(C(=O)c2cc(COc3c(F)cccc3F)on2)CCN1C` (stereo not given), the inhibition is 0.48%. Then `CC1=C(C(=O)OCC2CCCCC2)C(c2ccc(F)cc2)NC(=O)N1` (stereo not given), with 9.14%; and `C=CCN(c1ccc(Cl)cc1)S(=O)(=O)c1cccc(C(=O)OCC(=O)N(C)C)c1`, with 27.3% (active).

Regarding `CCC1(CC)Cc2ccccc2-c2nc(CCl)[nH]c(=O)c21`, the inhibition is 4.98%.

In the case of `Cc1c(C)c2c(OCC(=O)NCCCO)cc3c(c2oc1=O)CCC(C)(C)O3`, the inhibition is 9.23%. With `Cc1ccc(NC(=S)NCc2ccccc2Cl)c(C)c1`, the inhibition is -2.26%. Turning to `CCc1ccc2[nH]c(=O)c(Cc3ccccc3)c(O)c2c1`, the inhibition was 24.7% (active).

Regarding `Cc1cccc(NC(=O)Cc2ccc(Br)cc2)n1`, the inhibition was 8.34%.

For `CCCCN(C(=O)CSCc1ccc(C)cc1)c1c(N)n(Cc2ccccc2)c(=O)[nH]c1=O`, the inhibition was 8.05%. Take `CCCCC1S/C(=N/N=C/c2cccs2)NC1=O` (stereo not given): the inhibition is 8.36%.

In the case of `COc1ccc(C(=O)NNC(=O)c2cc(C)[nH]n2)cc1`, the inhibition is 5.54%. With `CCOC(=O)C1CCN(C(=O)Nc2ccc(Cl)cc2)CC1`, the inhibition was 2.4%. Consider `CC(=O)N(C1=C(Cl)C(=O)c2ccccc2C1=O)c1ccc(C(=O)O)cc1`, for which the inhibition is 15.6%. For `O=C(OCC(=O)N1CCN(C(=O)c2ccco2)CC1)c1ccc(Cl)c(Cl)c1`, the inhibition is 2.92%. Consider `CCCCNC(=O)N(O)C1N(/N=C/c2ccc(N(C)C)cc2)C(=S)SC1(C)C` (stereo not given), for which the inhibition is 27.3% (active). On to `O=C(NCc1cccc(C(F)(F)F)c1)c1cccc(S(=O)(=O)N2CCN(Cc3ccccc3)CC2)c1`, for which the inhibition was -9.49%.

Take `O=C(CSc1ccc([N+](=O)[O-])cn1)Nc1ccc(N2CCOCC2)c(Cl)c1`: the inhibition is -0.87%. Then `COc1ccc(CCn2nnnc2C(c2ccccc2)N2CCN(C)CC2)cc1OC` (stereo not given), with 2.25%. With `COc1ccc(C2c3c(C)nn(-c4ccccc4)c3NC(=O)N2c2ccccc2)cc1` (stereo not given), the inhibition is 0.39%. `COc1ccc(CCNS(=O)(=O)c2cn(C)nc2C)cc1`: the inhibition was 2.66%.

With `Cn1c(Cn2nnc3ccccc32)nnc1SCC(=O)c1ccccc1F`, the inhibition is 4.6%. `NC(=O)NCCCC(=O)O`: the inhibition is 4.24%. For the compound `CCn1c(SCC(=O)Nc2cccc(F)c2)nnc1-c1cc2cc(Br)ccc2o1`, the inhibition was -4.23%.

For `Cc1ccc(S(=O)(=O)n2oc(=O)c(C3CCCCC3)c2N)cc1`, the inhibition was 30.4% (active). As to `CCCNC(=O)NC(=O)COC(=O)CC(NC(N)=O)c1ccc(Cl)cc1` (stereo not given), the inhibition is 2.08%. Consider `COC(=O)C1=C(N)Oc2cc(C)[nH]c(=O)c2C1c1ccc(Cl)cc1` (stereo not given), for which the inhibition is -2.03%.

Regarding `C/C(=N\Nc1ccc(Cl)nn1)c1ccccc1O`, the inhibition is -0.23%. As to `CCN(CC)C(=O)Oc1ccc(Br)cc1C(=O)Nc1ccc(F)c(Cl)c1`, the inhibition was 7.03%. Turning to `C[C@@H](NC(=O)[C@@H]1Cc2ccccc2CN1)C(=O)NC1CCCC1`, the inhibition was 1.64%. `CCOc1ccc(NC(=O)CSc2nc3ccccc3c(=O)n2Cc2cccs2)cc1`: the inhibition was 6.05%. Then `Cc1cc2oc(=O)cc(CN(C)Cc3ccc(OC(F)F)cc3)c2cc1Cl`, with -0.62%. Regarding `O=C(N/N=C\c1cccnc1)c1cc(-c2ccccc2)nc2c(Cl)cccc12`, the inhibition is -6.71%. The figure for `CCOC(=O)c1[nH]c(C)c(C(=O)OCC(=O)N2c3ccccc3CC2C)c1C` (stereo not given) is 3.77%; for `CN(C)c1ccc(S(=O)(=O)NCC(=O)NCC2CCCCC2)cc1[N+](=O)[O-]` it is 8.33%. As to `CC(=O)Nc1ccc(S(=O)(=O)NCCc2ccccc2)cc1`, the inhibition is 3.04%. In the case of `Cc1cc(C)c(NC(=O)CN2CCOCCOCCOCCOCC2)c(C)c1`, the inhibition is 0.53%. Then `O=c1[nH]c(CCl)nc2cc(-c3ccc(Cl)cc3)sc12`, with 43.4% (active); and `Cc1cccc(NC(=S)NCCc2ccc(Cl)cc2)c1C`, with 13.9%. The figure for `O=C(OC12CC3CC(CC(C3)C1)C2)c1ccc(NCc2cc(O)ccc2O)cc1` is 3.5%. The figure for `O=C(CNC(=O)OCc1ccccc1)Oc1cc2oc(=O)cc(-c3ccccc3)c2cc1Cl` is 45.7% (active); for `CC(C)C[C@H]1CN([C@@H](CC(C)C)CN2CCC[C@@H]2CN2C(=O)C(=O)NC[C@@H]2Cc2ccccc2)C(=O)C(=O)N1CCc1ccccc1` it is 1.5%. As for `O=C(CC(=O)c1cccnc1)c1ccccc1`, the inhibition was 0.07%. Then `CN(C)CCNC(=O)c1ccc(Cl)c2cc3ccccc3nc12`, with -1.08%; and `C=CCOc1ccc(/C=N/n2cncn2)cc1OC`, with 6.27%; and `COc1ccc(OCC(=O)NCCS(=O)(=O)N2CCN(c3ccc(F)cc3)CC2)cc1`, with -1.87%. Regarding `COC(=O)c1c(-c2ccc(C)cc2)csc1N`, the inhibition was 2.65%. With `CC(C)C(c1nnnn1CCc1ccccc1)N1CCN(C(=O)c2ccco2)CC1` (stereo not given), the inhibition is 3.54%. `CCC(CC)COC(=O)C1=C(C)NC(=O)NC1c1ccc([N+](=O)[O-])cc1` (stereo not given): the inhibition is 28.2% (active). For `CN(CCc1ccccn1)S(=O)(=O)c1ccc2c3c(cccc13)C(=O)N2`, the inhibition was -2.83%. For `Cc1ccc(C(=O)COC(=O)CCN2C(=O)C3C4CC(C(Br)C4Br)C3C2=O)cc1` (stereo not given), the inhibition was -1.23%.

Take `COc1cccc(C(=O)Nc2nnc(S(=O)(=O)N(C)c3ccccc3)s2)c1`: the inhibition is -2.38%. For the compound `Cc1ccc(NS(=O)(=O)c2ccc3c(c2)NC(=O)CO3)cc1`, the inhibition is 19.2%. Consider `Cc1c(NS(=O)(=O)c2cccc(C(=O)Nc3ccc(SC(F)F)cc3)c2)c(=O)n(-c2ccccc2)n1C`, for which the inhibition was 5.1%. As to `CN(O)C(=S)c1ccccc1`, the inhibition is -1.16%. As for `COc1ccc(CCNS(=O)(=O)c2cccc([N+](=O)[O-])c2)cc1`, the inhibition is 13.1%.

Consider `O=C(Nc1ccccc1)C1CC(=O)n2c(nc3ccccc32)N1` (stereo not given), for which the inhibition is -1.27%. Then `Cc1ccc(S(=O)(=O)N2CCN(C)CC2)cc1C(=O)NC1CCCCC1`, with 25.7% (active); and `O=C(NNC(=O)c1ccc2ccccc2c1)c1ccc(Cl)cc1`, with 3.28%. The figure for `O=C(O)c1cc(S(=O)(=O)N(Cc2ccccc2)c2ccccc2)ccc1Cl` is 18.7%. Consider `Clc1ccc2c(c1)C1=C(C(c3ccncc3)O2)C(c2ccc(Br)cc2)n2ncnc2N1` (stereo not given), for which the inhibition was 2.64%. On to `O=C(C1CCN(CC2CCCCC2)CC1)N1CCCC1`, for which the inhibition was 0.2%.

Consider `CC(NC(=O)CC1SC(N)=NC1=O)c1ccccc1` (stereo not given), for which the inhibition was 3.61%.

For the compound `O=C(Cc1c(O)c2ccccc2[nH]c1=O)NCc1ccccc1`, the inhibition was 2.81%.

With `CCOC(=O)N1CCN(c2cc(C)c([N+](=O)[O-])cc2F)CC1`, the inhibition is 6.77%. For the compound `Cc1cc(OC(=O)c2ccc(OC(C)C)cc2)c([N+](=O)[O-])c(=O)[nH]1`, the inhibition is 1.4%. The figure for `COc1cccc(C=CC(=O)C=CC=Cc2ccccc2)c1` is -1.3%; for `CC12c3ccccc3C(c3ccccc31)C1C(=O)N(Cc3cccnc3)C(=O)C12` (stereo not given) it is 1.4%.

On to `C=CCO/N=C(\C)c1c(O)c(C)c(-c2ccccc2)n(-c2ccccc2)c1=O`, for which the inhibition was 31.5% (active). Then `Cc1cc[n+](-c2[nH]c(=O)sc2/C=N/NC(=O)c2ccccc2[O-])cc1C`, with 8.46%; and `Cc1c(C(=O)OCC(=O)N(CCC#N)c2ccccc2)oc2c1ccc1ccccc12`, with -1.31%; and `Cc1cccc(OCCNC(=S)NC(=O)c2cccnc2)c1`, with -2.68%. As to `CC12CCC(=O)N1C(C(=O)NCCN1C(=O)S/C(=C\c3ccccc3F)C1=O)CS2` (stereo not given), the inhibition is -0.86%.

For `COCCNC(=O)NC(=O)COC(=O)C1(c2ccc(Cl)cc2)CC1`, the inhibition was 26.9% (active).

For `O=C(NC(=O)c1ccc(Cl)c(Cl)c1)OC1CCS(=O)(=O)C1` (stereo not given), the inhibition was -3.52%. For the compound `COc1ccc(-c2cc(C(F)(F)F)nc(S(C)(=O)=O)n2)cc1OC`, the inhibition is -1.46%.

As for `O=C(Cc1ccccc1)Nc1cccc(NC(=O)c2ccccc2)c1`, the inhibition was 3.28%.

In the case of `COc1ccc(-c2cc(C(=O)NC(Cc3c[nH]c4ccccc34)C(=O)O)c(C)o2)cc1OC` (stereo not given), the inhibition was 9.21%. Take `COCC1CCCN(Cc2cn[nH]c2-c2cc3ccccc3o2)C1` (stereo not given): the inhibition is -0.69%. On to `Cc1ccc(OCCNC(=O)CCNS(=O)(=O)c2ccc(Br)cc2)cc1`, for which the inhibition is 24.2% (active). Regarding `COc1ccc(C(=O)Nc2cccc(/C=C(/CCC(=O)O)c3nc4ccccc4s3)c2)cc1`, the inhibition was -1.28%.

Regarding `CC(=O)c1c(C)[nH]c(C(=O)Nc2cc(S(=O)(=O)N(C)C)ccc2C)c1C`, the inhibition is 2.08%. On to `O=c1ccc2c(-c3ccccc3S(=O)(=O)O)c3ccc(O)c(O)c3oc-2c1O`, for which the inhibition was 26.6% (active). Take `O=C(O)c1cc(S(=O)(=O)N(Cc2ccccc2)c2cccc(C(F)(F)F)c2)ccc1Cl`: the inhibition is 28.5% (active). Regarding `C=CCn1c(C23CC4CC(CC(C4)C2)C3)n[nH]c1=S`, the inhibition was 29.8% (active). `CCOC(=O)c1c(NC(=O)CSc2nnc(CN3CCOCC3)n2C)sc2c1CCCC2`: the inhibition is -1.06%.
